Assay outcomes: PubChem, National Center for Advancing Translational Sciences (NCATS)
An excerpt weighted towards active compounds, which were near 2.4% of everything screened.
D2 antagonist – D2 dopamine receptor (human) antagonism; P14416; HEK293 TREx D2 cells, calcium flux, dopamine EC80; inhibition, % at 10 µM; hit rate 2% among 340,000; in the data active = inhibition above about 30%; inactive = below that, where a call was filed; note: 0% is about no effect
Target sequence (P14416 whole entry, looked up): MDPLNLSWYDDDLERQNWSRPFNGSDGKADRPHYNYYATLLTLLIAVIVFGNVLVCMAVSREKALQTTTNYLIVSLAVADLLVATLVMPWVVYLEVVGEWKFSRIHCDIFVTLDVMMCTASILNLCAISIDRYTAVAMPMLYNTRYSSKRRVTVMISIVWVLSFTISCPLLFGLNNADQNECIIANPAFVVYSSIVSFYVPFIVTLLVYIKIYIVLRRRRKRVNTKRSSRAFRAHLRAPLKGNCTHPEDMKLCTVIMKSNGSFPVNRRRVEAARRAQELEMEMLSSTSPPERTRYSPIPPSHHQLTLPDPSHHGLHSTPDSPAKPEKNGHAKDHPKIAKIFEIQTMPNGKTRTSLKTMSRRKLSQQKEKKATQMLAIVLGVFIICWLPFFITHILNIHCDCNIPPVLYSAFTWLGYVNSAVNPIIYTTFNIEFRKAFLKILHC
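Overnight-induced (tetracycline, 30 C) HEK293 T-REx cells carrying force-coupled D2 receive a no-wash calcium dye, then compound, then EC80 dopamine at 180 s; signals are read kinetically throughout.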
D2 PAM-1 – human D2 receptor positive allosteric modulation | hit rate 0.23% among 360,000 | potentiation, % (no concentration beside the values) | AID 624464 | DiscoveRx D2 beta-arrestin cells, luminescence, 90 min; 100% = 57 uM dopamine signal; in the data active = potentiation above about 50%; inconclusive = mostly about 30% to 49%
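PathHunter beta-arrestin assay in DiscoveRx D2 cells. Compounds were added with an EC20 of dopamine (50 nM final) for 90 min at 37 deg C. Luminescence was read 1 h after detection reagent, with 57 uM dopamine as the EC100 control.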
D2 PAM-2 – D2 dopamine receptor (human) potentiation. potentiation, % at 10 µM. HEK293 T-REx D2, calcium flux, EC20 dopamine potentiation. AID 485347. P14416. hit rate 0.34% among 340,000;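 active = potentiation over 3 SD above the plate norm, cut at about 30% in these data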; note: 0% is about no effect
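Primary screen. Calcium kinetics in induced HEK293 T-REx D2 cells: compound pre-addition 180 s, EC20 dopamine, 180 s more.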
D2 ag-1 – activates the human D2 dopamine receptor; P14416; HEK293 T-REx D2 cells, calcium flux agonist mode; activation, % at 2 µM; hit rate 0.53% among 340,000;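 active = activation over 3 SD above normal in the single-dose calcium agonist read, cut at about 30% in these data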; note: 0% is about no effect
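Tetracycline-induced HEK293 T-REx cells with force-coupled D2 receptor, plated overnight at 30 C, loaded with no-wash calcium dye. After a 10 s baseline, compound was pin-added and calcium flux read kinetically for 180 s; calcium rises flagged agonists.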
D2 ag-2 – activates the human D2 dopamine receptor | P14416 | DiscoveRx PathHunter D2 beta-arrestin, luminescence, 90 min; 100% = 57 uM dopamine signal | activation, % (test concentration not listed) | hit rate 0.084% among 360,000 | AID 624465; in the data active = activation above about 40%; inconclusive = between about 15% and that limit
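DiscoveRx PathHunter D2 beta-arrestin cells (2,100/well) attached overnight, then compound-stimulated 90 min at 37 C in HBSS/10 mM HEPES/0.1% Tween-20 buffer; beta-galactosidase complementation read by luminescence after 1 h at ambient temperature. Dopamine 57 uM final (EC100) as control.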
Active calls of the source: *; ? = inconclusive; . = not tested or not shown.

SMILES	D2 antagonist	D2 PAM-1	D2 PAM-2	D2 ag-1	D2 ag-2
COc1ccc(C)cc1N/C(N)=N/c1nc(C)cc(C)n1	-7	-17	-3	6	-4
Cc1ccc(-n2ccn(CC(=O)c3ccc(F)cc3)c(=O)c2=O)cc1C	.	.	.	-1	.
N/C(Cc1ccc([N+](=O)[O-])cc1)=N\OC(=O)c1ccc(Br)o1	-2	132*	-5	-1	?
COCc1nc(-c2ccc(-c3ccccc3)nc2OC)no1	42*	-4	5	0	-1
O=C1CCCc2ccccc2N1	-6	1	46*	1	8
CCOc1cc(C(=O)OCc2cc(=O)n3nc(C4CC4)sc3n2)cc(OCC)c1OCC	.	.	-7	1	.
O=c1c(N2CCc3ccccc3C2)csc2ccccc12	.	.	-16	0	.
COc1ccccc1N1CCN(C(=O)c2cnc(N3CCCCC3)c3ccccc23)CC1	.	.	9	0	.
N#Cc1ccc(CSc2nnc(NC(=O)C3CC(=O)N(c4ccc5c(c4)OCCO5)C3)s2)cc1 (stereo unspecified)	-7	0	-1	0	-4
CC1(C)C(=O)NCCN1C(=O)CCC(=O)O	-17	-20	33*	0	0
O=C(c1ccc(-c2ccccc2)cc1)C1CCCN(Cc2ccncc2)C1 (stereo unspecified)	75*	-16	-38	0	5
Cc1cc(C)nc(Nc2n[nH]c(Cc3ccccc3)n2)n1	0	.	-2	45*	.
Cc1ccc(-c2cc3c(N4CCN(c5cc(C)ccc5C)CC4)nccn3n2)cc1	.	.	-6	0	.
CNC(=O)c1ccc(CSc2nc3ccncc3n2Cc2ccc(C)cc2)cc1	.	.	-11	1	.
COC(=O)c1c(C(=O)OC)c2ccccn2c1C(=O)c1ccc([N+](=O)[O-])cc1	.	21	.	.	3
O=C(c1cc(COc2c(F)cccc2F)on1)N1CCC(c2ccccc2F)C1 (stereo unspecified)	-6	-3	-11	1	-5
CCC1(C)NC(=O)N(CC(=O)N2CCC(Cc3ccccc3)CC2)C1=O (stereo unspecified)	-20	-5	-4	1	-3
O=C1N[C@@H](Cc2ccccc2)C(=O)N2CCCC12 (stereo partly specified)	.	-6	.	.	-3
Cc1nn(Cc2ccccc2)c(C)c1NC(=O)c1noc2c1CCc1ccccc1-2	-4	-4	31*	0	0
COCCn1c(C)cc(C(=O)COC(=O)c2ccc[nH]c2=O)c1C	62*	4	4	0	0
O=C(CCn1c(=O)c2cccn2c2cccnc21)N1CCN(c2ccccc2F)CC1	.	.	1	0	.
O=C(CN1CCN(C(=O)c2ccco2)CC1)NCc1ccc(Cl)cc1	32*	7	20	0	2
Cc1cc2oc(C(=O)Nc3ccc(S(=O)(=O)Nc4nccs4)cc3)cc(=O)c2cc1Cl	34*	-3	-4	0	-2
Cc1ccc(NC(=O)CCN2C(=O)NC3(CCCC3)C2=O)c(C)c1	51*	-7	-20	18	-5
CC(=O)N1CCN(c2ccccc2NC(=O)c2ccc3ccccc3c2)CC1	46*	4	4	0	-1
SMILES	D2 antagonist	D2 PAM-1	D2 PAM-2	D2 ag-1	D2 ag-2
CSc1nc(C)cc(Nc2c(C)cc(C)cc2C)n1	.	.	13	1	.
CC(=O)c1sc(NC(=O)c2c(-c3ccccc3)c(-c3ccccc3)nn(C)c2=O)nc1C	.	.	0	0	.
Cc1nn2c(NCc3ccccn3)c3c(nc2c1-c1ccccc1)CCC3	40*	-12	-11	2	-6
CC(C)Oc1ccc(CNS(=O)(=O)c2ccc3c(c2)C(C)(C)C(=O)N3C)cc1	.	.	1	0	.
Cc1cc(C)nc(/N=C(\N)Nc2ccc(-c3ccccc3)cc2)n1	7	-16	5	19	-8
COc1cccc(OCCNCc2ccccc2)c1	41*	-13	-30	2	-1
O=C1CN(C(=O)c2ccc(Cl)cc2Cl)C(c2ccc(F)cc2)c2cc(F)ccc2N1 (stereo unspecified)	.	.	2	1	.
Cc1ccc(C)c(N2N=C(C(=O)Nc3ccc(N4CCOCC4)cc3)CCC2=O)c1	35*	-11	0	0	-3
